# High-throughput results deposited in PubChem by SRMLSC.
# Spn MK inh – blocks S. pneumoniae mevalonate kinase; actives 0.48% (n = 65,000); purified MK, PK/LDH-coupled NADH absorbance 340 nm; AID 555; inhibition, % at 10 µM;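 active = ranked among the strongest by inhibition in the single 10 µM screen, a fixed top-ranked set picked for dose follow-up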
# Abs 340nm – compounds absorbing at 340 nm | compound absorbance at 340 nm, fold over control | 65,000 tested, under 10 active | fold change at 10 µM | AID 708;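 active = at 10 µM dose, initial 340 nm absorbance at least 2 fold that of control wells; inactive = change under 2 fold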;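 note: initial absorbance extrapolated from kinetic A340 decline of NADH oxidation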
# Fluor 339 460 – intrinsic fluorescence of library compounds, ex339/em460 – biochemical, MLSMR library, data from DPM-DC assay, artefact control, profiling panel. fluorescence fold increase at 10 µM. compound autofluorescence, ex339/em460 nm, NADH buffer; stronger effect = higher value; 1 = no-compound wells, NADH background. actives 5.5% (n = 65,000);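 active = at 10 µM, mean starting fluorescence two-fold or more over control wells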;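 note: signal is the first read of a kinetic run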
# DPM-DC inhibit – inhibitors of Streptococcus pneumoniae diphosphomevalonate decarboxylase; purified DPM-DC, PK/LDH coupled NADH fluorescence; calls only at 10 µM; actives 0.49% (n = 65,000);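 active = the 320 compounds with the highest percent inhibition in the single-dose primary screen, excluding strongly autofluorescent ones, cut at about 32% in these data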;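 note: kinetic rate of NADH fluorescence loss reporting ADP formed by the decarboxylase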
# PMK inhibit – inhibitors of Streptococcus pneumoniae phosphomevalonate kinase. AID 539. actives 0.49% (n = 65,000). purified PMK, PK/LDH-coupled NADH absorbance 340 nm. inhibition, % at 10 µM;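 active = top-ranked compounds by inhibition in the single 10 µM screen, taking a fixed number of the strongest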
# NADH coupling – blocks coupling enzymes of NAD/NADH assays | actives 0.02% (n = 65,000) | IC50, µM (top dose mostly 10 µM) | coupled PK/LDH NADH assays, four targets;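 active = single-dose screening hits from any of four coupled enzyme assays that gave an IC50 when retested across doses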;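 note: the DPM-DC format reads NADH fluorescence rather than 340 nm absorbance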
# Numbers stand for hits; 0 = inactive; - = not tested or not shown; + = active, no number; [ ] = remark or other dose. Most compounds without a hit are left out; they make up all but 6.5% or so of the library.
SMILES,Spn MK inh,Abs 340nm,Fluor 339 460,DPM-DC inhibit,PMK inhibit,NADH coupling
CCOC(=O)Cn1c2ccccc2c2nc3ccccc3nc21,0,0,2.9,0,0,0
COC(=O)CSc1nc2cc(C)cc(C)c2cc1C#N,0,0,0,0,0,0
CCC1(C)Cc2c(sc3c2c(=O)n(C)c2nnc(SCC(=O)c4ccc(Cl)cc4)n32)CO1 (stereo not given),0,0,0,0,0,0
Cc1cc(NS(=O)(=O)c2ccc(-c3ccccc3)cc2)no1,0,0,0,0,0,0
CCNc1nc(NC(C)C)nc(Nn2cnnc2)n1,0,0,0,0,0,0
CCCn1c2ccccc2c2nc3ccccc3nc21,0,0,2.4,0,0,0
COC(=O)COC(=O)CC(CC(N)=O)c1ccccc1 (stereo not given),0,0,0,0,0,0
Cc1cc(NC(=O)CSc2nc(-c3cccs3)cc(C(F)(F)F)n2)no1,0,0,0,0,0,0
COc1ccc(NC(=O)c2ccco2)cc1NC(=O)c1ccc(Br)o1,0,0,0,0,0,0
CCNc1nc(NC(C)(C)C)nc(N(C#N)CC)n1,0,0,0,0,25,0
CCc1cc2c(=O)c(-n3cnc4ccccc43)coc2cc1O,0,0,4.2,-,0,0
O=C(O)CCS(=O)(=O)Cc1ccccc1F,0,0,0,0,27,0
CC1(C)CC(=O)C(C=NCC2CCN(C(=O)Nc3ccccc3)CC2)=C(O)C1,0,0,0,0,0,0
O=C(CSc1ccc2nnc(-c3cccnc3)n2n1)NCC1CCCO1 (stereo not given),0,0,0,0,0,0
COC(=O)C1=CN(CCCN2CCCC2=O)C=C(C(=O)OC)C1c1cccs1,0,0,4.8,-,0,0
CCc1c(C)sc(NC(=O)c2cc(-c3cc(OC)ccc3OC)on2)c1C#N,0,0,5.1,-,0,0
CC(=O)Nn1c(-c2ccccc2)cc2ccccc21,0,0,0,0,0,0
CC1(C)Cc2nc(N3CCOCC3)c(C#N)cc2CO1,0,0,3.7,-,0,0
CC(C)OC(=O)CN1CCN(C2c3ccccc3-c3ccccc32)CC1,0,0,0,0,0,0
COc1ccc(OC)c(-c2cc(C(=O)Nc3cccc(Cl)c3)no2)c1,0,0,4.3,-,0,0
COc1ccccc1C1/C(=C(\O)c2c(C)nc3c(C)cccn23)C(=O)C(=O)N1CCCN(C)C (stereo not given),0,0,0,0,0,0
CCOC(=O)c1ccccc1NC1CC(=O)N(c2ccccc2C)C1=O (stereo not given),0,0,3.3,-,0,0
CCOC(=O)c1[nH]c2ccc(OC)cc2c1NC(=O)C(C)N1CCC2(CC1)OCCO2 (stereo not given),0,0,3.8,-,0,0
CCOC(=O)N1CCC(NC(=O)CSc2cc(=O)n(C)c3ccc(Cl)cc23)CC1,0,0,0,0,0,0
CCOCCCn1c(C)nc2c(c1=O)c1nc3ccccc3nc1n2CCC1=CCCCC1,0,0,3,0,0,0
SMILES,Spn MK inh,Abs 340nm,Fluor 339 460,DPM-DC inhibit,PMK inhibit,NADH coupling
O=C(O)c1cc(-c2ccncc2)nc2ccc(S(=O)(=O)N3CCOCC3)cc12,0,0,0,0,0,0
CCN(CC)c1nc(C)c2c(c1C#N)CC(C)(C)OC2,0,0,0,0,0,0
O=C(Nc1ccc(-c2nc3ccccc3o2)c(O)c1)c1cc(-n2cnnc2)ccc1Cl,0,0,3.9,-,0,0
CCc1nc(N2CCN(C(=O)c3ccccc3)CC2)c(C#N)c2c1COC(C)(C)C2,0,0,2.3,-,0,0
Cc1cc(C)c2c(N)c(C(=O)N3CCN(c4ncccn4)CC3)sc2n1,0,0,2.2,0,0,0
O=C(NCc1ccccn1)c1nnc(Cc2ccc(Cl)cc2)o1,0,0,0,0,0,0
C=CCNc1nc(N2CCOCC2)c(C#N)c2c1CN(C)CC2,0,0,0,0,0,0
c1csc(-c2ccc3ccccc3n2)c1,0,0,2.6,0,0,0
COc1cc2c(cc1OC)CN(Cc1cccs1)CC2,48,0,0,0,0,0
COc1cc(S(=O)(=O)NCCc2ccc3c(c2)OCO3)ccc1-n1cnnn1,0,0,0,0,0,0
COc1ccc2nc(C)cc(C(=O)O)c2c1,0,0,3.8,-,0,0
COc1ccccc1C(=O)N(Cc1nc(-c2ccc(Cl)cc2)no1)C(C)C,0,0,0,0,0,0
O=C(CN1C(=O)NC2(CCCc3ccccc32)C1=O)N1CCc2ccccc2C1 (stereo not given),0,0,0,0,0,0
Cc1cccc(C)c1NC(=O)C1(NC(=O)C2CCCN2C(=O)OC(C)(C)C)CCCCC1 (stereo not given),0,0,0,0,0,0
CCOc1ccc(S(=O)(=O)NCCC(=O)OC(C)C(=O)N2CCc3ccccc32)cc1 (stereo not given),0,0,0,0,0,0
COc1ccc(-c2cc(C(F)(F)F)n3ncc(C(=O)NCC4CCCO4)c3n2)cc1 (stereo not given),0,0,3,-,0,0
CCOC(=O)c1cnn2c(C(F)(F)F)cc(-c3ccco3)nc12,0,0,4.3,-,0,0
Cc1ccc(-c2cc(C(F)(F)F)n3ncc(C(=O)N4CCN(C)CC4)c3n2)cc1,0,0,0,0,0,0
CN(C(=O)c1ccncc1)c1nnc(-c2ccccn2)s1,0,0,3.1,0,0,0
COc1cccc2[nH]c3c(N4CCCCC4)ncnc3c12,0,0,3.7,-,0,0
CN(C)S(=O)(=O)c1cccc(C(=O)N2CCc3ccccc32)c1,0,0,0,0,0,0
CC(=O)Nc1nonc1NC(=O)CSc1ncn[nH]1,0,0,0,0,0,0
CC1(C)Cc2c(C#N)c(NCCCO)nc(-c3ccccc3)c2CO1,0,0,2.1,-,0,0
Cc1ccc(C(=O)c2cc(C)sc2NC(=O)CN2CCN(C(=O)c3ccco3)CC2)cc1,0,0,0,0,0,0
COc1ccc(C(=O)N(Cc2nc(-c3ccc(C)cc3)no2)C2CCCCC2)cc1OC,0,0,0,0,0,0
SMILES,Spn MK inh,Abs 340nm,Fluor 339 460,DPM-DC inhibit,PMK inhibit,NADH coupling
O=C1CCCc2nn(-c3ccccc3)c(-c3ccncc3)c21,0,0,0,0,0,0
COc1cc2c(cc1OC)-c1cc(NC3CCCCCC3)nc(=O)n1CC2,0,0,3.3,-,0,0
CCOC(=O)C(C)c1nc2ccccc2[nH]c1=O (stereo not given),0,0,0,0,0,0
O=c1c2ccccc2nc(COc2ccccc2)n1/N=C/c1ccco1,0,0,0,0,0,0
CNC(=O)Cn1ncc2c(C)n(Cc3ccc(C)cc3)c(C)c2c1=O,0,0,0,0,34,0
Cc1cccc(NC(=O)C2CCCN(S(=O)(=O)c3cccc4cccnc34)C2)c1 (stereo not given),0,0,0,0,0,0
COc1ccc(C2C(C(N)=O)=C(C)Nc3nc(-c4ccccc4Cl)nn32)c(OC)c1 (stereo not given),0,0,0,0,0,0
CCOC(=O)c1[nH]c2cc(OC)c(OC)cc2c1NC(=O)CN1CCN(C)CC1,0,0,3.6,-,0,0
